Shown are actives, neighbours in structure and some others; about 3.7% of the full set was active somewhere.
tim23-1 inh – growth inhibitors of tim23-1 mutant yeast, primary screen, luminescence, uHTS; S. cerevisiae tim23-1 growth, BacTiter-Glo luminescence, 24 h; inhibition, % at 20 µM; 330,000 compounds, 1.3% hits;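 active = growth inhibition of the mutant yeast at or above 50%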;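 also: temperature-sensitive mutant grown at 25 °C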
tim10-1 inh – growth inhibitors of tim10-1 mutant yeast, primary screen, luminescence, uHTS | S. cerevisiae tim10-1 ts strain growth, BacTiter-Glo, 24 h | inhibition, % at 20 µM | 330,000 compounds, 2.2% hits;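 active = inhibition of at least 40%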;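 also: mutant grown at 25 °C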
PfHsp90 yeast 2 – growth inhibition of PfHsp90-expressing yeast, primary screen, antimalarial PfHsp90 inhibitor project, S. cerevisiae, BacTiter-Glo luminescence, single point, set 2; BacTiter-Glo ATP, 48 h; yeast lacking PDR1 and PDR3 efflux regulators; inhibition, % at 9.4 µM; 310,000 compounds, 0.32% hits;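 active = every replicate shows inhibition above about 80%, whatever the replicate mean, limit read from the data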
TIM10 inh – growth inhibitors of isogenic TIM10 control yeast, primary screen, counter-screen for tim10-1 yeast inhibitor project, luminescence, uHTS; S. cerevisiae TIM10 strain growth, BacTiter-Glo luminescence, 24 h; 330,000 compounds, 1.4% hits; inhibition, % at 10 µM; AID 463195, 2010;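 active = inhibition of 40% or more at the single tested concentration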;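 also: wild-type TIM10 isogenic control strain grown at permissive 25 °C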
NALP3 yeast inh – NALP3 inflammasome inhibitors in reconstituted yeast, primary screen, luminescence, uHTS | Yeast reconstituted NLRP3/ASC/caspase-1, beta-gal luminescence, 24 h | inhibition, % at 10 µM | 330,000 compounds, 0.39% hits | AID 2825, 2010;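 active = inhibition of 50% or more; inactive = inhibition below 50%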
tim10-1 confirm – growth inhibitors of tim10-1 mutant yeast, confirmation, single concentration, luminescence, S. cerevisiae; shares compounds with tim10-1 inh; S. cerevisiae tim10-1 ts strain growth, BacTiter-Glo, 24 h; inhibition, % at 20 µM; 7,400 compounds, 56% hits; AID 463213, 2010;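 active = inhibition of yeast growth at or above a set limit in either of two repeat tests at 20 µM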;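 also: tim10-1 mutant grown at permissive 25 °C to find synthetic lethal compounds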
Numbers stand for hits; 0 = inactive; - = no result given.

SMILES	tim23-1 inh	tim10-1 inh	PfHsp90 yeast 2	TIM10 inh	NALP3 yeast inh	tim10-1 confirm
CC(C)(C)c1nn(-c2ccccc2)c2[nH]c(=O)c(CNCc3ccc4c(c3)OCO4)cc12	0	44	0	0	0	32
CCc1nnc(NC(=O)CCC(=O)N2CCN(Cc3ccc(OC)c(F)c3)CC2)s1	0	0	0	0	0	-
Nc1cccc(Nc2nc(OC(C(F)(F)F)C(F)(F)F)nc(OC(C(F)(F)F)C(F)(F)F)n2)c1	0	43	0	0	0	38
COc1cccc(NC2=C(NCCO)C(=O)c3ccccc3C2=O)c1	0	0	0	0	0	-
CCN(CC)S(=O)(=O)c1ccc(NC(=O)Cc2cccs2)cc1	0	45.1	0	0	0	0
Cc1ccccc1C(=O)NC(=S)NCCc1ccccc1	0	0	0	0	0	-
COc1ccc([C@H]2/C=C\CN(S(=O)(=O)c3ccc(C)cc3)[C@@H](C)C(=O)N2Cc2ccc(F)cc2)cc1	0	0	-	0	0	-
COc1ccc(C(CNC(=O)c2oc3ccc(Cl)cc3c2C)N2CCCCC2)cc1 (stereo not given)	0	46.8	0	0	0	0
COc1ccc(CN(Cc2ccccn2)C(=O)CN2C(=O)COc3ccccc32)cc1	0	0	0	0	0	-
CC(C)Oc1ccccc1C1Nc2ccccc2C(=O)N1c1ccc2c(c1)OCCO2 (stereo not given)	0	46	0	0	0	0
N#Cc1ccc(/C=C/C(=O)c2ccccc2)cc1	0	47.6	0	0	0	42.6
CCOc1ccccc1CN1CCNC(=O)C1CC(=O)N(C)Cc1cnccn1 (stereo not given)	0	0	0	0	0	-
O=C(Oc1ccc(C(=S)N2CCOCC2)cc1)c1ccccc1[N+](=O)[O-]	0	42	0	0	0	37
O=C(N/N=C/c1cc(Br)cs1)c1ccc2c(c1)OCCO2	0	0	-	0	0	-
Cc1ccc(-c2ccc(/C=N/NC(N)=S)o2)cc1	0	41.8	0	0	0	0
O=C(NCCCOC(=O)c1ccccc1)c1ccccc1	-	-	0	-	-	-
N#CC1=C(N)Oc2cc(O)c(Cl)cc2C1c1ccccc1F (stereo not given)	0	0	0	0	0	-
O=C(Cc1ccc(Cl)cc1Cl)Nc1ccncc1Cl	0	0	0	0	0	-
COC1=C(Nc2ccc(O)cc2)C(=O)c2ccccc2C1=O	0	0	0	0	0	-
Cc1ccc(C)c(NS(=O)(=O)c2ccc(-c3coc(C)n3)cc2)c1	0	41	0	0	0	0
c1ccc(CCc2nc(-c3ccccc3)no2)cc1	0	0	0	0	0	-
CC(=O)N/C(=N/c1nc(C)cc(C)n1)Nc1ccc(C)cc1C	0	0	0	0	0	-
CCC(=O)Nc1ccc(C2C(=O)c3ccccc3C2=O)cc1	0	42	0	0	0	0
Cc1ccc2c(c1)/C(=N/N1C(=O)c3ccccc3C1=O)C(=O)N2	0	0	0	0	0	-
O=C(NCCCSc1ccccc1)c1cc(Cl)ccc1O	0	47	0	0	0	0
SMILES	tim23-1 inh	tim10-1 inh	PfHsp90 yeast 2	TIM10 inh	NALP3 yeast inh	tim10-1 confirm
CC(C)NC(=O)C(=O)Nc1ccc2c(c1)N(S(=O)(=O)c1cccs1)CCC2	0	43	0	0	0	0
COc1cccc(N2CC(C(=O)N3CCC4(CC3)CC(=O)c3ccccc3O4)CC2=O)c1 (stereo not given)	0	0	0	0	0	-
Cc1ccc(/C=C(\C#N)c2nn(-c3ccccc3)c(N)c2C#N)cc1	0	40	0	0	0	0
COc1ccccc1C(CNC(=O)COc1cc(C)ccc1Cl)N1CCCC1 (stereo not given)	0	0	-	0	0	-
COc1ccc2cc(CCNC(=O)c3cc4ccccc4o3)c(=O)[nH]c2c1	0	0	0	0	0	-
Cc1csc2nc(O)c(C(=O)NCCCN3CCCC3=O)c(=O)n12	0	0	-	0	0	-
C=CCOC(=O)C1=C(C)N=C2SCCC(=O)N2C1/C=C/c1ccccc1 (stereo not given)	0	42.2	-	0	0	0
Cc1nn(Cc2ccc(Cl)cc2)c(C)c1NC(=O)c1noc2c1CCCCC2	0	43.3	-	0	0	43.8

Assay outcomes as filed in PubChem.
